# Experimental data published in paper PMC7862700, “An all-to-all approach to the identification of sequence-specific readers for epigenetic DNA modifications on cytosine”.
# Legend:
# Test in all cases: DAPPL (digital affinity profiling via proximity ligation, sequencing); 10 mM Tris-HCl pH 7.5, 50 mM NaCl, 1 mM DTT, 4% glycerol, room temperature, 30 min; GST-TFs on glutathione beads, 16-mer random dsDNA library, 0.1% formaldehyde crosslink after washing; high values mean tight binding
# FEV = target: T1, FEV (Homo sapiens, UniProt Q99581 1-238); conditions: protein: recombinant; tags: N-terminal GST; dsDNA, one strand shown
# T1 sequence: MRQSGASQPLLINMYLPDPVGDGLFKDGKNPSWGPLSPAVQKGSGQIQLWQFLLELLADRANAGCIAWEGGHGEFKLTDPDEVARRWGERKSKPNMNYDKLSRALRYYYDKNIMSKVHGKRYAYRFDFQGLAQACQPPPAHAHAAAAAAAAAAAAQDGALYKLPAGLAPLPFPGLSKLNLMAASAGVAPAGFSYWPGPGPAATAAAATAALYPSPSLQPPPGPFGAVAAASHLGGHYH
# Procedure, shortened: (§1)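 Human transcription factors fused to GST were expressed in yeast, captured on glutathione beads, given DNA barcodes and pooled with a GST-only negative control. Pools were incubated with 200 nmole of a 16-mer random double-stranded DNA library in Tris/NaCl/DTT/glycerol buffer at room temperature for 30 min. They were then washed, crosslinked with 0.1% formaldehyde, proximity-ligated (BsaI/T4 ligase, 1 h, 37 °C), PCR-amplified and sequenced on an Illumina NextSeq500. Binding signal is each 6-mer's read frequency for a factor divided by its frequency for the GST control.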
# ETV5 = ETV5 (Homo sapiens, UniProt P41161 1-510); conditions: protein: recombinant; tags: N-terminal GST; dsDNA, one strand shown
# ETV5, sequence (P41161 whole entry): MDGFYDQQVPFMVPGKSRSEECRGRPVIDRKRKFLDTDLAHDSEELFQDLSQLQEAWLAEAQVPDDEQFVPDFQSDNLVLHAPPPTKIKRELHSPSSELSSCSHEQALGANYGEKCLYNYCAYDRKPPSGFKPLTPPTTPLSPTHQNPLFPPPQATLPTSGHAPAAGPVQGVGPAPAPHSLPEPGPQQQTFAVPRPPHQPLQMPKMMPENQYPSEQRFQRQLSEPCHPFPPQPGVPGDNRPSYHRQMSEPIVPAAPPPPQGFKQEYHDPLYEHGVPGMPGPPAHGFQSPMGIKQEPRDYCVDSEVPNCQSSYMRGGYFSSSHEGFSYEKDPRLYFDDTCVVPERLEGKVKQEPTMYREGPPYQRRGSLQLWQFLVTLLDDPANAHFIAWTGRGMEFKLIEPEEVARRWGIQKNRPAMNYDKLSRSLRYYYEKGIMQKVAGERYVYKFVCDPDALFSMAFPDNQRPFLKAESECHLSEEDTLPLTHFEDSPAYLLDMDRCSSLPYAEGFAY
# Procedure, shortened: as §1
# HSF1 = HSF1 (Homo sapiens, UniProt Q00613 1-529); conditions: protein: recombinant; tags: N-terminal GST; chain copies: 3; dsDNA, one strand shown
# HSF1, sequence (Q00613 whole entry): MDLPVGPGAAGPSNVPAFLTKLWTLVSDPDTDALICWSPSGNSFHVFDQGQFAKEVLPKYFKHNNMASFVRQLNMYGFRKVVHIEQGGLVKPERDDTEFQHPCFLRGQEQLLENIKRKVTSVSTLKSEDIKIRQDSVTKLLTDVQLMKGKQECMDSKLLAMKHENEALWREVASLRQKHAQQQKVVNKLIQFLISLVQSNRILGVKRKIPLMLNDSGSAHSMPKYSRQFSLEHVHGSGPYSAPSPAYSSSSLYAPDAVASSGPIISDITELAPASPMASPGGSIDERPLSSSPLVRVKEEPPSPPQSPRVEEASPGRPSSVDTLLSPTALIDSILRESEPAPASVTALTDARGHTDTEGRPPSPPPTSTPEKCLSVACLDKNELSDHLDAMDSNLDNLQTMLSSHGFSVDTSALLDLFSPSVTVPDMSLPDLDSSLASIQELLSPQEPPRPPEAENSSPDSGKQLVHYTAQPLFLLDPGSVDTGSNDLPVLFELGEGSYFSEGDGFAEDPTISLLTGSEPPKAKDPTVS
# Procedure, shortened: as §1
# SPIC = target: T2, SPIC (Homo sapiens, UniProt Q8N5J4 1-248); conditions: protein: recombinant; tags: N-terminal GST; dsDNA, one strand shown
# T2 sequence: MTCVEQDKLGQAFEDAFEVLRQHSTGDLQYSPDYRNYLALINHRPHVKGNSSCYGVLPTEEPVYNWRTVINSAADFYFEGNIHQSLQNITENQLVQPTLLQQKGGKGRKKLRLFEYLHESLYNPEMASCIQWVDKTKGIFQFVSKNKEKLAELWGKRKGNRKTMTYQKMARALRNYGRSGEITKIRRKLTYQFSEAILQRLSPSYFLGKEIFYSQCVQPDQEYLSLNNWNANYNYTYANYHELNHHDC
# Procedure, shortened: as §1
# ELF4 = ELF4 (Homo sapiens, UniProt Q99607 1-663); conditions: protein: recombinant; tags: N-terminal GST; dsDNA, one strand shown
# ELF4, sequence (Q99607 whole entry): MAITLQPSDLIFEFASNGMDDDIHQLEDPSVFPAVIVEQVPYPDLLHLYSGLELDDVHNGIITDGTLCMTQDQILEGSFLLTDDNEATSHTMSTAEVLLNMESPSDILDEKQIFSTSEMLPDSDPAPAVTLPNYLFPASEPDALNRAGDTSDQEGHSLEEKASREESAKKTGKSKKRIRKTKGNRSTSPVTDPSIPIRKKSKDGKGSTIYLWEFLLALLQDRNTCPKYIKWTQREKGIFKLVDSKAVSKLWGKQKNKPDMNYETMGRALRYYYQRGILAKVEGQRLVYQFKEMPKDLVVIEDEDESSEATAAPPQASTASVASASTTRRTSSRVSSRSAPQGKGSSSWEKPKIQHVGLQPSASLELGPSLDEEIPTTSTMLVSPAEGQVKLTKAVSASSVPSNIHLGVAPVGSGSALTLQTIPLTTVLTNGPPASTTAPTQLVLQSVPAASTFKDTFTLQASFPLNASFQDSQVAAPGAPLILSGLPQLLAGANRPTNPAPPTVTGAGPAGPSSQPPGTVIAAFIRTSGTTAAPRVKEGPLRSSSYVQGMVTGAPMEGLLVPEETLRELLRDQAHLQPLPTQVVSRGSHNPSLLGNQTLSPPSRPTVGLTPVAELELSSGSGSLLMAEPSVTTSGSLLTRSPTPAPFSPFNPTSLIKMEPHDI
# Procedure, shortened: as §1
# ELK4 = target: T3, ELK4 (Homo sapiens, UniProt P28324-2 1-405); conditions: protein: recombinant; tags: N-terminal GST; dsDNA, one strand shown
# T3 sequence: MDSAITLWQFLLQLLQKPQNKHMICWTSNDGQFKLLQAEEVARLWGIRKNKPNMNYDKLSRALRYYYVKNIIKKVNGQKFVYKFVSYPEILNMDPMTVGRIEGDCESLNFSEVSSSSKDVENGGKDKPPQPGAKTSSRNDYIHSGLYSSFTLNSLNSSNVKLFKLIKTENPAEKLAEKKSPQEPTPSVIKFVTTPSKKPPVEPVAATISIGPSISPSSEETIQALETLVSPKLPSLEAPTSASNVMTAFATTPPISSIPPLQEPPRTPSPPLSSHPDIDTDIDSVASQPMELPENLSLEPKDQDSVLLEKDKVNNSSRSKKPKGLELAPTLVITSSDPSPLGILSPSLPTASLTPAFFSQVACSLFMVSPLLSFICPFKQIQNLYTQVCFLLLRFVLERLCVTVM
# Procedure, shortened: as §1
# ETV2 = target: T4, ETV2 (Homo sapiens, UniProt O00321 1-342); conditions: protein: recombinant; tags: N-terminal GST; dsDNA, one strand shown
# T4 sequence: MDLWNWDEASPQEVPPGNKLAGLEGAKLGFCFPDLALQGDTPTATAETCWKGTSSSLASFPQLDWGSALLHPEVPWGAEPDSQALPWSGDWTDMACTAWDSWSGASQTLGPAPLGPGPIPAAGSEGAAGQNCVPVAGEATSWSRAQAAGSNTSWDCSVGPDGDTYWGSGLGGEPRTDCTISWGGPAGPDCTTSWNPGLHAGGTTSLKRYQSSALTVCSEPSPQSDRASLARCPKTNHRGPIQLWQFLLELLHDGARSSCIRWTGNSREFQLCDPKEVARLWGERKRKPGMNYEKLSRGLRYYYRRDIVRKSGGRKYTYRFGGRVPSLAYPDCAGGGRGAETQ
# Procedure, shortened: as §1
# ELF3 = target: T5, ELF3 (Homo sapiens, UniProt P78545 1-371); conditions: protein: recombinant; tags: N-terminal GST; dsDNA, one strand shown
# T5 sequence: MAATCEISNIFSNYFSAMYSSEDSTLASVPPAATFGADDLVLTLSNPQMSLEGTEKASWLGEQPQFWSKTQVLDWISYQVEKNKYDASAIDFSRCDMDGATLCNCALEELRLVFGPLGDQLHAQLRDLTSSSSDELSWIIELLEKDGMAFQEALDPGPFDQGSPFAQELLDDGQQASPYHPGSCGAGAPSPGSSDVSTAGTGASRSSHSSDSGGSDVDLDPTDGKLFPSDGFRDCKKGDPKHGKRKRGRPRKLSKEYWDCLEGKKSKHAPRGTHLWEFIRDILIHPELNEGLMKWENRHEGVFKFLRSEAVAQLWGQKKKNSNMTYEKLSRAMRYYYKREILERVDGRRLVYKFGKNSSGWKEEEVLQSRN
# Procedure, shortened: as §1
# ETV1 = ETV1 (Homo sapiens, UniProt P50549 1-477); conditions: protein: recombinant; tags: N-terminal GST; dsDNA, one strand shown
# ETV1, sequence (P50549 whole entry): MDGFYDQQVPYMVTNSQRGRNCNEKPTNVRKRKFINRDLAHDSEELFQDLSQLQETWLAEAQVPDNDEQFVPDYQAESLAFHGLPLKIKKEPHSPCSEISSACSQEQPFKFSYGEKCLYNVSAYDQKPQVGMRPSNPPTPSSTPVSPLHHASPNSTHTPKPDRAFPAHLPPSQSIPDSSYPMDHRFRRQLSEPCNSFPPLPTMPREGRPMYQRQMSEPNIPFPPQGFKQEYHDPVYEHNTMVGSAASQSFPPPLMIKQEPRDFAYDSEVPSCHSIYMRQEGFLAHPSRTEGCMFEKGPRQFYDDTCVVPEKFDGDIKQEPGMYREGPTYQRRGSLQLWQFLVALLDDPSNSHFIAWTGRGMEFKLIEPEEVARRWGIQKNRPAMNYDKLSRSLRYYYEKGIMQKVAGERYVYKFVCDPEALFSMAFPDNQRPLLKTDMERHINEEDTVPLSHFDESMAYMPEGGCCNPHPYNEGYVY
# Procedure, shortened: as §1
# CRX = CRX (Homo sapiens, UniProt O43186 1-299); conditions: protein: recombinant; tags: N-terminal GST; dsDNA, one strand shown
# CRX, sequence (O43186 whole entry): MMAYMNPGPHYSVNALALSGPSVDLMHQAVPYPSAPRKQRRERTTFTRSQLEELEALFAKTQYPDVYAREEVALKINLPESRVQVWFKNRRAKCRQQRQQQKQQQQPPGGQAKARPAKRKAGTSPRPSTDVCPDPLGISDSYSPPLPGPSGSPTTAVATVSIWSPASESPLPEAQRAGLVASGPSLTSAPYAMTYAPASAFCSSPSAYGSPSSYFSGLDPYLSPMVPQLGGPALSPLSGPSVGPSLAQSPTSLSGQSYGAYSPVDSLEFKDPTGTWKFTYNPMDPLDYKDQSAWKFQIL
# Procedure, shortened: as §1
Sequence,binding signal (FEV),binding signal (ETV5),binding signal (HSF1),binding signal (SPIC),binding signal (ELF4),binding signal (ELK4),binding signal (ETV2),binding signal (ELF3),binding signal (ETV1),binding signal (CRX)
AAGCAA,"1.05 fold enrichment (6-mer frequency, TF over GST control)","1.11 fold enrichment (6-mer frequency, TF over GST control)","1.04 fold enrichment (6-mer frequency, TF over GST control)","1.03 fold enrichment (6-mer frequency, TF over GST control)","1.06 fold enrichment (6-mer frequency, TF over GST control)","1.08 fold enrichment (6-mer frequency, TF over GST control)","1.01 fold enrichment (6-mer frequency, TF over GST control)","1.09 fold enrichment (6-mer frequency, TF over GST control)","1.08 fold enrichment (6-mer frequency, TF over GST control)",–
ATTCAG,"1.03 fold enrichment (6-mer frequency, TF over GST control)","1.1 fold enrichment (6-mer frequency, TF over GST control)","1.17 fold enrichment (6-mer frequency, TF over GST control)","1.17 fold enrichment (6-mer frequency, TF over GST control)","1.13 fold enrichment (6-mer frequency, TF over GST control)","1.08 fold enrichment (6-mer frequency, TF over GST control)","1.02 fold enrichment (6-mer frequency, TF over GST control)",–,"1.07 fold enrichment (6-mer frequency, TF over GST control)","1.07 fold enrichment (6-mer frequency, TF over GST control)"
CTGGGT,"1.06 fold enrichment (6-mer frequency, TF over GST control)","1.05 fold enrichment (6-mer frequency, TF over GST control)","1.04 fold enrichment (6-mer frequency, TF over GST control)","1.17 fold enrichment (6-mer frequency, TF over GST control)","1.13 fold enrichment (6-mer frequency, TF over GST control)","1.2 fold enrichment (6-mer frequency, TF over GST control)","1.22 fold enrichment (6-mer frequency, TF over GST control)","1.12 fold enrichment (6-mer frequency, TF over GST control)",–,–
TATTAG,"1.02 fold enrichment (6-mer frequency, TF over GST control)","1.04 fold enrichment (6-mer frequency, TF over GST control)","1.42 fold enrichment (6-mer frequency, TF over GST control)","1.13 fold enrichment (6-mer frequency, TF over GST control)","1.05 fold enrichment (6-mer frequency, TF over GST control)","1.04 fold enrichment (6-mer frequency, TF over GST control)","1.23 fold enrichment (6-mer frequency, TF over GST control)",–,"1.12 fold enrichment (6-mer frequency, TF over GST control)","1.94 fold enrichment (6-mer frequency, TF over GST control)"
CCACGC,"1.2 fold enrichment (6-mer frequency, TF over GST control)","1.15 fold enrichment (6-mer frequency, TF over GST control)","1.05 fold enrichment (6-mer frequency, TF over GST control)","1.14 fold enrichment (6-mer frequency, TF over GST control)","1.22 fold enrichment (6-mer frequency, TF over GST control)","1.19 fold enrichment (6-mer frequency, TF over GST control)","1.14 fold enrichment (6-mer frequency, TF over GST control)","1.24 fold enrichment (6-mer frequency, TF over GST control)","1.24 fold enrichment (6-mer frequency, TF over GST control)",–
AAGCAC,"1.23 fold enrichment (6-mer frequency, TF over GST control)","1.12 fold enrichment (6-mer frequency, TF over GST control)","1.04 fold enrichment (6-mer frequency, TF over GST control)","1.09 fold enrichment (6-mer frequency, TF over GST control)","1.2 fold enrichment (6-mer frequency, TF over GST control)","1.12 fold enrichment (6-mer frequency, TF over GST control)","1.22 fold enrichment (6-mer frequency, TF over GST control)",–,"1.14 fold enrichment (6-mer frequency, TF over GST control)","1.09 fold enrichment (6-mer frequency, TF over GST control)"
CACGAA,"1.09 fold enrichment (6-mer frequency, TF over GST control)","1.1 fold enrichment (6-mer frequency, TF over GST control)","1.39 fold enrichment (6-mer frequency, TF over GST control)","1.12 fold enrichment (6-mer frequency, TF over GST control)","1.2 fold enrichment (6-mer frequency, TF over GST control)","1.3 fold enrichment (6-mer frequency, TF over GST control)","1.18 fold enrichment (6-mer frequency, TF over GST control)","1.07 fold enrichment (6-mer frequency, TF over GST control)","1.14 fold enrichment (6-mer frequency, TF over GST control)",–
